From PubChem BioAssay (Tox21)
Activity calls are given as the source filed them. Calls follow the shape of the dose curve; as a rule, active = well fitted curve in the direction sought with a large enough effect in the repeat runs; inconclusive = weak or mixed curves; inactive = flat fitted curve, though single readings scatter.

Assay: qHTS assay to test for compound auto fluorescence at 460 nm (blue) in HepG2 cells (AID 720687)
Conditions: autofluorescence 405/460 nm, 1 h; series mostly up to 91.3 µM
From the text: U.S. Tox21 Program National Center for Advancing Translational Sciences [NCATS] NIH Chemical Genomics Center [NCGC] U.S. Environmental Protection Agency [EPA] National Institutes of Environmental Health Sciences [NIEHS] National Toxicology Program [NTP] U.S. Food and Drug Administration [FDA] Tox21 Assay Overview: Compound auto fluorescence often interferes with screening of the compound library against various biological targets and signaling pathways. Some of these compounds may have fluorophoric properties. Such properties may interfere with the assay outputs resulting in false positives and/or negatives. To decrease such complications and ensure the compound activities are relevant in terms of biological response, the Tox21 10K compound library was screened for auto fluorescence. From the fluorophores used as reporter signals in our screening assays, the auto fluorescence equivalencies of compounds against three fluorophores have been evaluated: Triamterene, Fluorescein and Rose Bengal sodium for blue, green and red fluorescence, respectively. The fluorescence intensities were measured using Excitation/Emission wavelengths at 405/460nm, 485/535nm and 540/590nm for blue, green and red labels, respectively. This assay includes the blue fluorescence data.
Tox21 Assay Protocol Summary: 2,000 HepG2 cells in 5 uL of culture medium (MEM containing 10% FBS) per well were dispensed into black wall/clear bottom 1536-well plates using a Multidrop Combi Dispenser (ThermoFisher Scientific, Waltham, MA). The assay plates were incubated overnight at 37 C to allow cell attachment to the well bottom, followed by the transfer of 23 nL compound or DMSO vehicle by a pintool work station (Kalypsys , San Diego, CA). After the assay plates were incubated for 1 hr at 37 C and 5% CO2, fluorescence intensities in the assay plates were measured by an Envision (PerkinElmer, Shelton, CT) plate reader using three labels for measuring blue, green and red fluorescence at […] 460, 535 and 590 nm respectively.
% is scaled to controls: 0 for no effect and ±100 for the full control effect.

| Compound | outcome | fluorescence, % of fluorescent control |
| --- | --- | --- |
| CC(C)(C)OC(=O)c1cccc(N)c1 | inactive |  |
| C=CCCC(=O)O | inactive |  |
| CC(C)(N)C#N | inactive |  |
| CCN[C@@H]1C[C@H](N)[C@@H](OC2OC(CN)=CCC2N)[C@H](O)[C@H]1O[C@H]1OC[C@](C)(O)[C@H](NC)[C@H]1O (stereo not given in full) | inactive |  |
| CCCCCCCCN1CCCC1=O | inactive |  |
| O=C1c2ccccc2C(=O)c2cc(O)ccc21 | inactive |  |
| FB(F)F | inactive |  |
| C[C@H]1[C@H](NC(=O)/C(=N/OC(C)(C)C(=O)O)c2csc(N)n2)C(=O)N1S(=O)(=O)O (stereo in doubt) |  | 0.0116% [at 18.6 µM] (inactive) |
| CC(C)(C#N)Nc1nc(Cl)nc(NC2CC2)n1 | inactive |  |
| N[C@H](C(=O)O)[C@@H](O)c1ccc(O)c(O)c1 | inactive |  |
| O=C(CO)[C@@H](O)[C@H](O)[C@@H](O)CO | inactive |  |
| COc1cccc(OC)c1C(=O)N[C@@H]1C(=O)N2[C@@H]1SC(C)(C)[C@@H]2C(=O)O | inactive |  |
| CCOC(=O)CCC(=O)OCC | inactive |  |
| CCCc1nn(C)c2c(=O)[nH]c(-c3cc(S(=O)(=O)N4CCN(C)CC4)ccc3OCC)nc12 | inactive |  |
| CC1CCC(CO)CC1 (stereo not given) | inactive |  |
| Cc1c(N)c(=O)n(-c2ccccc2)n1C |  | -0.0556% [at 18.6 µM] (inactive) |
| C[N+](C)(C)CCCCCCCCCC[N+](C)(C)C | inactive |  |
| CC1=CCC(O)(C(C)C)CC1 (stereo not given) | inactive |  |
| CCCCS(=O)(=O)N[C@@H](Cc1ccc(OCCCCC2CCNCC2)cc1)C(=O)O | inactive |  |
| Cc1ncc(COP(=O)(O)O)c(C=O)c1O | inactive |  |

| Compound | outcome | fluorescence, % of fluorescent control |
| --- | --- | --- |
| CN(C)CCCN(C)CCCN(C)C | inactive |  |
| CC(CC=O)CC(C)(C)C (stereo not given) | inactive |  |
| CC(=O)c1ccc2ccccc2c1 | inactive |  |
| O=CN(CCO)CCO | inactive |  |
| NO | inactive |  |
| CC1=NN(c2cccc(S(=O)(=O)O)c2)C(=O)C1 | inactive |  |
| CCN1CCOCC1 | inactive |  |
| C=CC(C)(CCC=C(C)C)OC(=O)CC (stereo not given) | inactive |  |
| CN1CC(=O)N/C1=N/C(=O)Nc1cccc(Cl)c1 | inactive |  |
| CCOc1ccccc1OCC | inactive |  |
| CCOc1ccc2nc(S(N)(=O)=O)sc2c1 | inactive |  |
| CC(=O)N[C@H]1[C@H]([C@H](O)[C@H](O)CO)OC(C(=O)O)=C[C@@H]1N=C(N)N | inactive |  |
| O=C1NC(=O)C2CC=CCC12 (stereo not given) | inactive |  |
| CCCCCC(C)N (stereo not given) | inactive |  |
| NCCCC[C@H](N[C@@H](CCc1ccccc1)C(=O)O)C(=O)N1CCC[C@H]1C(=O)O |  | 0.0286% [at 18.6 µM] (inactive) |
| CCN1C=CN(C)C1C (stereo not given) | inactive |  |
| CC12CCC(C(=O)C1=O)C2(C)C (stereo not given) | inactive |  |
| CCN[C@H]1C[C@H](C)S(=O)(=O)c2sc(S(N)(=O)=O)cc21 | inactive |  |
| CN(C)[C@@H]1C(=O)C(C(=O)NCN2CCCC2)=C(O)[C@@]2(O)C(=O)C3=C(O)c4c(O)cccc4[C@@](C)(O)C3C[C@@H]12 (stereo not given in full) | inactive |  |
| O=C(O)CNC(=O)c1ccccc1 | inactive |  |
